Source: publication PMC4336329 (PLoS ONE, 2015)
About 2,200 (0.71%) of roughly 310,000 compounds showed an effect of 50% or more. Effects have a minus sign here. The entries come from a sample that favours strong results as a whole.

molecular target: human ether-à-go-go-related gene (hERG) potassium channel (human, UniProt Q12809); assay: primary screen, population patch clamp on CHO cells stably expressing hERG; higher = less effect of the substance
Sequence (Q12809 whole entry, looked up): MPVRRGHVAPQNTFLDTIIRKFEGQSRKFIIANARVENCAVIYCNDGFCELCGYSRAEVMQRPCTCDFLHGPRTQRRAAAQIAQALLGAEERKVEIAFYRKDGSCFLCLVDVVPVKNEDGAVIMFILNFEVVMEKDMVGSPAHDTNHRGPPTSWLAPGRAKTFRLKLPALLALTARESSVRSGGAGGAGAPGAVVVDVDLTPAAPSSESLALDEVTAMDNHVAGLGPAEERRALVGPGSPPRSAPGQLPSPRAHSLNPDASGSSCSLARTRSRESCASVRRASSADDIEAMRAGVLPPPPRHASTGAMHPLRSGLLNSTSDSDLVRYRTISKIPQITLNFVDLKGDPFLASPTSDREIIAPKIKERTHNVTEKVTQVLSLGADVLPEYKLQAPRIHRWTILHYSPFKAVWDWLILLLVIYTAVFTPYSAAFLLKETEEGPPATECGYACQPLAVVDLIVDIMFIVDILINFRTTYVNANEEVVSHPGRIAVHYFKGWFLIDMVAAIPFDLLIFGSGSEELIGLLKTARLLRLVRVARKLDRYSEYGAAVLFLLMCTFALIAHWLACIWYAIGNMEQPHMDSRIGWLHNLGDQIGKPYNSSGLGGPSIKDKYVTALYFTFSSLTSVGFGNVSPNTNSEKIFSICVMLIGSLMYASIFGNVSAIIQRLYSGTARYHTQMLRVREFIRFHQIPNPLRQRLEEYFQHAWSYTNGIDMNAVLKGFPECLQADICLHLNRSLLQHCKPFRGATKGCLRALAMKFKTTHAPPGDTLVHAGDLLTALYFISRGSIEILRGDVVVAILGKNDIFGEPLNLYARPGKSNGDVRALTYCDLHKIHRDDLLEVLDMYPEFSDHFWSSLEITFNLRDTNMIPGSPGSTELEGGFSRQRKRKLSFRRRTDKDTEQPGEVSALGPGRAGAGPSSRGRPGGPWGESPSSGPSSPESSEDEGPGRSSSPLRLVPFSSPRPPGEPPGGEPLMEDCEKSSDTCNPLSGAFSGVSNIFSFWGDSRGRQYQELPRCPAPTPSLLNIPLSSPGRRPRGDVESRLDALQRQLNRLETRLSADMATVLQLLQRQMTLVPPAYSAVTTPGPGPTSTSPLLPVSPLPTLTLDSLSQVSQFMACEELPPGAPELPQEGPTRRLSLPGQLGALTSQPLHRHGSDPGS

| Compound | hERG current change (%, negative = inhibition) at 1uM [%] |
| --- | --- |
| CCCNC(=O)c1cc(S(=O)(=O)N2CCCCC2)ccc1N1CCOCC1 | -9.91 |
| CCCCNC(=O)COC(=O)c1cc(C)oc1C | 8.11 |
| N#CC(C(=O)NCCc1ccccc1)c1nc2ccccc2nc1N1CCCCC1 (centres unmarked) | 4.11 |
| CCCC(=O)NC(=S)Nc1ccc(NC(=O)c2cccs2)cc1 | -3.11 |
| COc1cnn(Cc2ccccc2)c(=O)c1SCc1ccccc1 | -2 |
| CCCCN(C)C(=O)c1nc2ccccn2c1CN1CCN(C/C=C/c2ccccc2)CC1 | -80.8 |
| COc1ccc(Nc2cc(C)nc3ccccc23)cc1.Cl | -15.6 |
| COc1ccc(CSC2=NCCN2)cc1Cl.Cl | -7.52 |
| Cc1ccc(N2CC(C(=O)N3CCC4(CC3)CC(=O)c3ccccc3O4)CC2=O)cc1C (centres unmarked) | -6.22 |
| CCc1ccc(NC(=O)CCn2nc(C)c(S(=O)(=O)N3CCCCC3)c2C)cc1 | 4.67 |
| CCN(c1ccccc1)S(=O)(=O)c1ccc2[nH]c(=O)[nH]c2c1 | 8.82 |
| Cc1ccc(CN2C3CCCC2CC(NC(=O)Nc2cccc(F)c2)C3)cc1 (centres unmarked) | -85.2 |
| CCOc1ccccc1C(=O)NC(C)c1ccc(-n2ccnc2)cc1 (centres unmarked) | -34.8 |
| Cc1cc(Br)c2nc3c(c(C(=O)O)c2c1)CCCCC3 | 7.18 |
| COc1cc(C(=O)OCC(=O)N2CCC(Cc3ccccc3)CC2)cc(OC)c1OC | 13.4 |
| Cc1ccc(OCC(=O)N2CCN(C(=O)c3ccc([N+](=O)[O-])cc3)CC2)cc1 | -19.5 |
| COc1ccccc1Nc1nc(N)nc(CN2CCOCC2)n1 | 14.7 |
| COc1ccc(CCN(C)C/C=C/c2ccccc2[N+](=O)[O-])cc1OC | -54.3 |
| COCCSc1nc2c(c(=O)[nH]c(=O)n2C)n1Cc1cccc(C)c1 | -5.69 |

| Compound | hERG current change (%, negative = inhibition) at 1uM [%] |
| --- | --- |
| COc1ccccc1N1CCN(CC(=O)c2ccc(F)cc2)CC1.Cl | 16.7 |
| Cc1c(N=C/C=C2\N(C)c3ccccc3C2(C)C)c(=O)n(-c2ccccc2)n1C | -15.5 |
| CSc1nc2ccccc2cc1/C=C(\C#N)c1ccccc1 | 9.25 |
| c1ccc(C(c2nnnn2C2CCCCC2)N2CCc3ccccc3C2)nc1 (centres unmarked) | 7.86 |
| CCCCNCC(O)(c1ccc(Cl)cc1)c1ccc(Cl)cc1 | -5.39 |
| Cl.Nc1ccc(N2CCN(CCCCN3C(=O)C4CCCN4C3=O)CC2)cc1.O (centres unmarked) | 18.3 |
| CC(=O)c1ccccc1NC(=O)COC(=O)c1ccc2c(c1)nc(C)n2-c1ccccc1 | 20.6 |
| CCCCCCCCCCCCOC1OC(CO)C(O)C(O)C1NC(C)=O (centres unmarked) | 4.7 |
| CCOC(=O)c1cnc2c(OC)cccc2c1NCc1cccnc1 | -68.1 |
| CN(CC(=O)Nc1ccccc1Br)C(=O)c1sccc1-c1ccccc1 | -0.469 |
| CCOC(=O)c1ccc(NC(=O)N2C[C@@H]3C[C@@H](C2)c2cccc(=O)n2C3)cc1 | 7.4 |
| CCOC(=O)C1CCCCN1C(=O)CCc1c(C)nc2cc(-c3ccccc3)nn2c1C (centres unmarked) | -14 |
| O=C1CC2(CCN(C(=O)C3CC(=O)N(c4ccccc4)C3)CC2)Oc2ccccc21 (centres unmarked) | -51.5 |
| COc1ccc2oc(C(=O)c3ccccc3)c(NC(=O)CN3CCN(C)CC3)c2c1 | -12.2 |
| CCOc1ccc(N2CC(C(=O)Nc3ccc(S(=O)(=O)N4CCCC4)cc3)CC2=O)cc1 (centres unmarked) | 6.22 |
| CC1=C(C(N)=O)C(c2ccc(Br)cc2)n2nc(CCCO)nc2N1 (centres unmarked) | 13.1 |
| COc1ccc(C(=O)NC2CC2)cc1OC1CCN(Cc2ccccc2F)CC1 | -64.5 |
| COc1ccc(CCNc2nc(-c3cccnc3)cs2)cc1OC | 23.6 |
| CCOc1nc(S(=O)(=O)c2ccc(C)cc2)c(Cl)s1 | 7.74 |

| Compound | hERG current change (%, negative = inhibition) at 1uM [%] |
| --- | --- |
| COc1ccccc1C(=O)Nc1ccnn1C1CCN(C(C)CSC)CC1 (centres unmarked) | -10.6 |
| COc1ccc(C2c3ccc(O)cc3Oc3ncn(Cc4ccco4)c(=N)c32)cc1OC (centres unmarked) | -75.9 |
| COc1ccccc1C(=O)Nc1ccnn1C1CCN(C(=O)C(C)(C)C)CC1 | -6.95 |
| Cc1ccc(C(=O)N2CCN(CCNC(=O)C(=O)NC(C)C)CC2)cc1 | 7.95 |
| COc1ccc(CCNC(=O)c2cc3c(=O)n4cccc(C)c4nc3n(CC3CCCO3)c2=N)cc1 (centres unmarked) | -79.4 |
| CN1CCN(C(=O)c2cnn(-c3ccccc3)c2NC(=O)c2ccc(Br)cc2)CC1 | -88.5 |
| O=C(O)C(=O)O.c1ccc(Cc2ccc(OCCCNC3CCCC3)cc2)cc1 | -3.05 |
| CC(C)NC(=O)C1CCN(C2CCN(C(=O)Cc3ccc4c(c3)OCO4)CC2)CC1 | 4.98 |
| O=C(O)CSC1=NC(=Nc2cccc(Cl)c2)C2(CCCCC2)N1c1ccccc1 | 19.9 |
| COc1ccc(-c2cc(-c3cccs3)c(C#N)c(SCC(=O)NCc3ccccc3OC)n2)cc1 | -3.19 |
| COc1ccccc1-c1nnc(SCC(=O)NC2CCS(=O)(=O)C2)n1CCc1ccccc1 (centres unmarked) | 11.2 |
| Cc1nonc1C(=O)N1CCCC(N2CCN(c3ccc(F)cc3)CC2)C1 (centres unmarked) | -17.7 |
| CCN1/C(=C/c2ccc3cc(C)ccc3[n+]2CC)Sc2ccc3sccc3c21.[I-] | 10.9 |
| CCCCn1c(N)c(N(C)C(=O)c2ccc(Br)o2)c(=O)[nH]c1=O | 7.35 |
| COc1ccc(-n2nnnc2SCC(=O)c2ccc(O)c(O)c2)cc1 | 1.49 |
| c1ccc2c(NCCCN3CCOCC3)c3ccccc3nc2c1 | -54.2 |
| CC(C)CN1CCC(=O)N([C@H](CSc2ccc(Br)cc2)c2ccccc2)CC1 | -21.5 |
| COc1cc(C(=O)N(CCc2ccccc2)C2=CC3CCC(C2)N3C)cc(OC)c1OC.Cl.O (centres unmarked) | -13.5 |
